# CYP2C19 activ: increases human CYP2C19 enzyme activity; P33261; recombinant CYP2C19, luciferin-H EGE luminescence; hits give high values; 0 = fully inhibited enzyme, 1 = untreated enzyme; activation factor at 5 µM; 96,000 tested, under 10 active;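 active = activation factor of at least 2 at 5 µM in the primary screen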;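 also: 0 = wells with 2.5 mM tranylcypromine and 1 = vehicle-only wells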
# Target sequence (P33261 whole entry, looked up): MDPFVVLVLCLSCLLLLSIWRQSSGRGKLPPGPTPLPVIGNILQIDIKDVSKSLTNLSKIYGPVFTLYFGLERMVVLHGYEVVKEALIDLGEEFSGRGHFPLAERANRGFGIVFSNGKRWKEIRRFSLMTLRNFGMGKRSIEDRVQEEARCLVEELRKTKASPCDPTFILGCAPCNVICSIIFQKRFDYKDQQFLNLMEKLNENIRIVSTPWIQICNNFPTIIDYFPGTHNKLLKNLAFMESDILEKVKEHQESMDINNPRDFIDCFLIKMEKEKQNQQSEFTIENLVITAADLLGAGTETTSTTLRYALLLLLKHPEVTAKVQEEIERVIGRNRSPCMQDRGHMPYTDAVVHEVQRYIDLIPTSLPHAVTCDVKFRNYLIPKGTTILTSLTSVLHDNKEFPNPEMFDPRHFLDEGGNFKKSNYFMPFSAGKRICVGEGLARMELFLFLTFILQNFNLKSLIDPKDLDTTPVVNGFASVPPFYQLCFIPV
# CYP2C9 inhib: blocks human cytochrome P450 2C9; actives 20% (n = 96,000); CYP2C9 Supersomes, luciferin-H conversion, luminescence; P11712; inhibition, % at 5 µM;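 active = blocking of liver enzyme CYP2C9 beyond about 50% at 5 µM, limit read from the data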
# CYP2C9 activ: activators of human CYP2C9; P11712; recombinant CYP2C9, luciferin-H conversion, luminescence; hits give high values; factor 1 = untreated enzyme, 0 = blocked; activation factor at 5 µM; actives 1.4% (n = 96,000); AID 1024;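 active = activation factor of 2 or more for CYP2C9 at a 5 µM dose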;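 also: 0 = sulfaphenazole-blocked wells and 1 = vehicle-only wells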
# Cav3 T inh: human Cav3.2 channel inhibition, primary screen; AID 449739; actives 4% (n = 100,000); Cav3.2-expressing cells, Fluo-4 calcium fluorescence FDSS; hits give low values; B-score at 10 µM;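 active = single-dose well whose peak fluorescence ratio is a statistical outlier from its plate by either plate-standardised score or position-corrected B-score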
# CYP2C19 inhib: human CYP2C19 inhibition. inhibition, % at 5 µM. P33261. CYP2C19 Supersomes, luciferin-H EGE luminescence, 30 min. actives 21% (n = 96,000). AID 778;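 active = CYP2C19 inhibition above a set limit at 5 µM in the primary screen, cut at about 50% in these data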;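 also: plate controls were negative control wells for no effect and 2.5 mM tranylcypromine positive control for full effect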
# An asterisk follows results filed as active; . = no result shown. Rows were chosen to be rich in hits. Some 27% of all compounds tested hit in one or more screens of this group.
SMILES,CYP2C19 activ,CYP2C9 inhib,CYP2C9 activ,Cav3 T inh,CYP2C19 inhib
Cc1sc(NC(=O)CSc2ncn(-c3ccccc3)n2)nc1-c1ccccc1,.,.,.,-1.98,.
O=C1CCCc2c1cc(C(=O)NCc1ccco1)c(=O)n2-c1ccc(Cl)cc1,0.2,-3.0,1,0.648,83.9*
O[C@@H]([C@H](O)[C@H](O)CBr)[C@H](O)CBr,.,.,.,0.498,.
C=CCn1c2ccccc2c2nnc(SCCCn3c(=O)[nH]c4ccccc43)nc21,0.3,75.6*,0.2,-2.95,74.8*
CCOC(=O)CNC(=O)c1cn(CC(C)C)c(=O)c2cc(OC)c(OC)cc12,.,.,.,1.02,.
CC1(C)C(=O)Nc2ccccc2N1C(=O)COC(=O)CCSc1ccccc1,0.6,12.8,0.9,0.275,41.9
Cc1coc2cc3oc(=O)c4c(c3cc12)CCC4,1,12.7,0.9,.,-2.8
O=C(COC(=O)c1ccncc1)Nc1cc(Cl)ccc1Cl,0.3,90.2*,0.1,0.0459,66.3*
Cc1cc2c(c(=O)n1CCCn1ccnc1)C(c1ccco1)C(C#N)=C(N)O2 (stereo not given),0.2,100.4*,0,-0.0156,76.4*
CCOC(=O)C(NS(=O)(=O)c1ccccc1)(C(F)(F)F)P(=O)(OCC(C)C)OCC(C)C (stereo not given),0.9,15.9,0.8,-0.0128,9.7
COc1ccc(OCCNS(=O)(=O)c2ccc3oc4ccccc4c3c2)cc1,0.7,38.9,0.6,-0.395,25.7
Cc1c(C(=O)N2CCOCC2)sc2ncnc(N3CCc4ccccc4C3)c12,0.7,65.3*,0.3,1.23,32.1
COc1cccc(Cn2cnc3c(NS(=O)(=O)c4ccc(Cl)cc4Cl)c(C)c(C)cc32)c1,0.7,40.4,0.6,-3.45*,34.9
Cc1cccc(NC(=S)NC(NC(=O)c2ccco2)C(Cl)(Cl)Cl)c1 (stereo not given),0.7,83.6*,0.2,-6.05*,29.4
COc1ccc(CN(C)CC(=O)c2c(N)n(Cc3ccccc3)c(=O)n(C)c2=O)c(OC)c1,0.9,5.4,0.9,-0.871,6.2
CC(=O)Nc1ccc(NC(=O)C/C(C)=N/NC(=O)C(=O)N2CCCC2)cc1,1,6.1,0.9,-1.02,-1.4
Cc1cc(Oc2ccccc2)nc2ccc(O)cc12,0.2,-85.4,1.9,.,80.1*
COc1ccc2nc(NC(=O)CCc3nc(-c4ccccc4F)no3)sc2c1,0.7,47.7,0.5,0.772,27.1
CCOC(=O)C(NCc1ccc2c(c1)OCO2)(NC(=O)c1ccccc1)C(F)(F)F (stereo not given),0,74.1*,0.3,-1.03,96.2*
COc1cccc2cc(/C(C)=N/Nc3nc(-c4cc(C)ccc4C)cs3)c(=O)oc12,1.2,18.6,0.8,-0.181,-17.6
N#C/C(C(=O)c1ccccc1)=C1/CCCCCN1,0.6,-3.6,1,-0.56,39.1
O=C(CCNS(=O)(=O)c1cccc2nonc12)NCc1cccs1,0.8,-100.7,2*,0.586,16.3
CCCC1CC(C)(c2csc(Nc3ccc(OCC)cc3)n2)OC1=O (stereo not given),.,.,.,-2.41,.
CC(C)c1ccc(NC(=O)C2CCCN(S(=O)(=O)c3cnc[nH]3)C2)cc1 (stereo not given),0.4,62.3*,0.4,-0.119,61.6*
C=C(C)COc1ccc(-c2n[nH]c(C)c2Oc2ccccc2OC)c(O)c1,0.2,80.6*,0.2,-0.539,81.0*
CCOc1cc(NC(=O)C2CC2)c(OCC)cc1NC(=O)c1cccnc1,0,27.0,0.7,.,97.4*
COC(=O)c1ccccc1NC(=O)CSc1nnc(-c2ccoc2C)n1C,0.3,32.5,0.7,1.24,74.2*
COc1ccccc1N1C(=O)CC(Sc2ncccc2C(=O)O)C1=O (stereo not given),.,.,.,0.788,.
CCCCOc1ccc(C(C)NC(=O)C2CCCN(S(=O)(=O)CC)C2)cc1 (stereo not given),0.9,15.2,0.8,-1.91,14.3

# Assay outcomes: PubChem BioAssay, several laboratories
